Key:
PEG-3 [1] = target: PEG-3 (UniProt Q6IN02); assay: Peg3 promoter luciferase inhibitors, potency, dose response, cell-based, HeLa, CREF/GAPDH counter-screen panel (AID 624167); details: CREF/GAPDH counter-screens; HeLa PEG-Prom luciferase reporter, overnight, run 1, dose range 1, at 100 µM (top of the series) unless noted
PEG-3 [2] = target: PEG-3 (UniProt Q6IN02); assay: as above; details: CREF/GAPDH counter-screens; HeLa PEG-Prom luciferase reporter, overnight, run 2, dose range 1, at 100 µM (top of the series) unless noted
Rat fibroblasts (CREF) [3] = assay: as above; details: CREF/GAPDH counter-screens; run 1, dose range 1, at 100 µM (top of the series)
Rat fibroblasts (CREF) [4] = assay: as above; details: CREF/GAPDH counter-screens; run 2, dose range 1, at 100 µM (top of the series)
[5] = target: Tumor necrosis factor receptor superfamily member 10B (Homo sapiens) (UniProt O14763); assay: caspase-8 TRAIL sensitization, hit retest, confirmation, cell-based, NB7+caspase-8, with/without TRAIL, luminescence panel (AID 651596); details: NB7 neuroblastoma + caspase-8, TRAIL sensitization, luminescence viability, with TRAIL, mean of runs, at 10 µM, stronger effect = higher value
[6] = as above; details: NB7 neuroblastoma + caspase-8, without TRAIL, luminescence viability, without TRAIL, mean of runs, at 10 µM

Sequence of PEG-3 (Q6IN02 whole entry, looked up): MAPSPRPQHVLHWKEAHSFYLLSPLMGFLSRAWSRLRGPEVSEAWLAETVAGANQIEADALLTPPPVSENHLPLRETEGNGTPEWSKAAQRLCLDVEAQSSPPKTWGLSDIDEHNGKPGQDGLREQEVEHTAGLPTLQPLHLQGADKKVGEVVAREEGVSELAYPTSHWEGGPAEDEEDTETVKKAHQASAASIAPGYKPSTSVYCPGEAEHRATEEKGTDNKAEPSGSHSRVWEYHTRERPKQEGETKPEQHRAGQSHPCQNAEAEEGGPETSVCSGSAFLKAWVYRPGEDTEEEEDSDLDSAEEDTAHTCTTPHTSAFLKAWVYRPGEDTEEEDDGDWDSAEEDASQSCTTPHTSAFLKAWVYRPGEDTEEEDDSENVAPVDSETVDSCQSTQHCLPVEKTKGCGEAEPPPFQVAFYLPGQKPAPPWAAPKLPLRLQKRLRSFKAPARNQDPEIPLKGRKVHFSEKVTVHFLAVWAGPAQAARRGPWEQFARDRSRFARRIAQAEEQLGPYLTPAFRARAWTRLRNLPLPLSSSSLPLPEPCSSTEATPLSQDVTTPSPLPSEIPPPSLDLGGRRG
Sequence of Tumor necrosis factor receptor superfamily member 10B (Homo sapiens) (O14763 whole entry, looked up): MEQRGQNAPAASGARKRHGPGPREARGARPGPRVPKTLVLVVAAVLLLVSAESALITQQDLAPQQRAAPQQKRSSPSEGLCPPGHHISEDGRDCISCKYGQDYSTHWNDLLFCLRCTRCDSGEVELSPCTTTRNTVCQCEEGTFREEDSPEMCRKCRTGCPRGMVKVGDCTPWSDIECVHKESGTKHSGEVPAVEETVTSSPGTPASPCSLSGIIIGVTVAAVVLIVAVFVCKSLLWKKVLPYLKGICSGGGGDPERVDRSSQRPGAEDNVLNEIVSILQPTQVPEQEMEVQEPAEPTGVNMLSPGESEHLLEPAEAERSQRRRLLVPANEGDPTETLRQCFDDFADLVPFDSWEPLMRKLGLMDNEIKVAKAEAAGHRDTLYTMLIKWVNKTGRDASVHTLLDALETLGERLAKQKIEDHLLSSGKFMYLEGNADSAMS

SMILES | inhibition (PEG-3 [1]) [%] | inhibition (PEG-3 [2]) [%] | inhibition (Rat fibroblasts (CREF) [3]) [%] | inhibition (Rat fibroblasts (CREF) [4]) [%] | activity [5] [%] | activity [6] [%]
Cc1ccc(C(=O)CN2C(=O)c3ccccc3S2(=O)=O)cc1 | 93.5 | 92.4 | 87.2 | 87.5 | – | –
Cc1cc(NC(c2cccnc2)c2ccc3cccnc3c2O)no1 (stereo unspecified) | 63.9 | 74 | 59.7 | 94.9 | – | –
COc1ccc(/C=C/c2nc3ccccc3n2C)cc1 | 99.2 | 97.5 | 100 | 99.9 | 97.2 | 97.1
Cc1ccc(/C=C2\SC(=S)N(CCCC(=O)Nc3ccccn3)C2=O)cc1 | 88 | 94.2 | -11.8 | -1.96 | – | –
C(=N\Nc1ccc2ccccc2n1)/c1ccc2c(c1)OCCO2 | 98.4 | 96.2 | 53.6 | 101 | – | –
O=C(Nc1nc2cc3c(cc2s1)OCCO3)C1=COCCO1 | 99.1 | 98 | 95.3 | 97 | – | –
C(=N\Nc1nc2ccccc2[nH]1)/c1ccccn1 | 93.6 | 101 | 93.7 | 96.8 | 92 | 95.6
CN1C/C(=C/c2ccccc2[N+](=O)[O-])C(=O)/C(=C\c2ccccc2[N+](=O)[O-])C1 | 101 | 102 | 71.1 | 95.6 | – | –
CS(=O)(=O)Nc1cccc(NC(=O)C2Cc3c(-c4ccccc4)ccnc3O2)c1 (stereo unspecified) | 58.9 | 75.2 | 35.5 | 40 | 57 | 69.3
CCOC(=O)c1cnc(Nc2nc3ccccc3o2)nc1C | 85.5 | 81.8 | 92 | 93 | 92.1 | 91.1
Cc1cc(C)c2sc(NNC(=O)c3ccc(S(=O)(=O)N4CCc5ccccc5C4)cc3)nc2c1 | 84.2 | 94.7 | 53.3 | 25.5 | – | –
CCCCCCCNC(=O)C1(CC2CC(c3cccc(Br)c3)=NO2)CCNCC1 (stereo unspecified) | 99.6 | 101 | 99.7 | 99.2 | 60.5 | 98.4
Cc1cc(N2CCN(C)CC2)ccc1NC(=O)c1c2c(nc3ccccc13)CCN(Cc1ccccc1)C2 | 101 | 98.9 | 99.4 | 99.8 | – | –
O=C(O)c1ccc(N/N=C/c2ccc(OC(=O)c3cccc(Cl)c3)cc2)cc1 | 101 | 99.4 | 46.5 | 40 | – | –

— PubChem BioAssay
